Source: PubChem BioAssay (National Center for Advancing Translational Sciences (NCATS))
An excerpt weighted towards active compounds, which were near 7.4% of everything screened.
ELG1 genotox = qHTS screen for small molecules that induce genotoxicity in human embryonic kidney (HEK293T) cells expressing luciferase-tagged ELG1; AID 504466, 2011; Potency, µM (titrated, usually from 46 µM), for the others: at the top dose activity change, positive = activation, actives largely listed as activators; hit rate 1.3% among 330,000; HEK293T ELG1-luciferase reporter, luminescence, 16 h; further: % of control where 0% means no effect; nearly all actives have a fitted effect of over 60% in size
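Quantitative HTS format in 1536-well plates. HEK293T ELG1-luciferase reporter cells receive test compound and are incubated 16 hr at 37 °C, 5% CO2; ONE-Glo added, 30 min room temperature, then luminescence read.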
Rab9 promoter act = qHTS Assay for Rab9 Promoter Activators | hit rate 2.8% among 320,000 | Potency, µM (titrated, usually from 9.22 µM), inactives show at the top dose activation, negative = inhibition, hits mostly activators | Huh7 Rab9 promoter-luciferase reporter, luminescence, 24 h; further: % of control where 0% means no effect; nearly all actives have a fitted effect of over 60% in size
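Rab9 promoter-driven luciferase in stably transfected Huh7 cells; 1500 cells/well rested 2 h, exposed to compound in DMSO for 24 h at 37 °C, 5% CO2. Luminescence read 10 min after adding luciferase reagent at ambient temperature.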
NPC1 prom act = qHTS Assay for NPC1 Promoter Activators. Potency, µM (highest dose often 9.22 µM), for the others: at the highest dose activation, usual class: activators. hit rate 2.4% among 320,000. AID 485313, 2010. Huh7 NPC1 promoter luciferase reporter, 24 h; further: % of control where 0% means no effect; nearly all actives have a fitted effect of over 60% in size
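Stable NPC1-promoter luciferase Huh7 line; cpd (DMSO) 24 h, 37 °C, 5% CO2; Amplite luciferase reagent 10 min RT; luminescence readout. qHTS format.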
FLuc counter = qHTS profiling assay for firefly luciferase inhibitor/activator using purifed enzyme and Km concentrations of substrates (counterscreen for miR-21 project). purified FLuc, Km substrates, luminescence inhibition. hit rate 6.9% among 360,000. Luciferin 4-monooxygenase (Photinus pyralis), P08659. AID 588342, 2011. Potency, µM (titrated, usually from 57.5 µM), for the others: top-dose activity change, negative = inhibition, most hits filed as inhibitors;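 further: plate controls were vehicle for no effect and reference inhibitor for full effect; nearly all actives have a fitted effect of over 55% in size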
Target sequence (P08659 whole entry, looked up): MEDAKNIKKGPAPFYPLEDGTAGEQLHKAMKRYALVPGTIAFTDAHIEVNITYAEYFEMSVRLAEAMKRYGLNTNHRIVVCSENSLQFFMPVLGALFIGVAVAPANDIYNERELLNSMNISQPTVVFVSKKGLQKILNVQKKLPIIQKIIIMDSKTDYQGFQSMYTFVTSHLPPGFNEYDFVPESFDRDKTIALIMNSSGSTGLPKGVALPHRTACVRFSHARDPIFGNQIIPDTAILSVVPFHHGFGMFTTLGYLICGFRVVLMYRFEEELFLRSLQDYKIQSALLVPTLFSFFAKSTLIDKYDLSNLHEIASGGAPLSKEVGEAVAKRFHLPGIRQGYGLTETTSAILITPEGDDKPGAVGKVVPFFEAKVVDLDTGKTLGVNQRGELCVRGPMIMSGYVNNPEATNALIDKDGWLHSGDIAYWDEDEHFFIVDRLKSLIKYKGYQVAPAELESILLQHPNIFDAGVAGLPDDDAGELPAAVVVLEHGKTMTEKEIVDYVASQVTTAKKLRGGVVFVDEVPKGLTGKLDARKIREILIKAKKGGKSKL
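Purified P. pyralis luciferase, 10 nM final, with Km-level 10 uM D-luciferin and 10 uM ATP in 50 mM Tris acetate pH 7.5, 10 mM Mg acetate, 0.01% Tween-20, 0.05% BSA; 6-point qHTS titration about 60 µM downward; luminescence read.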
SMN2 splice enh = qHTS Assay for Enhancers of SMN2 Splice Variant Expression | HEK293 SMN2-luciferase splicing reporter, luminescence, 30-36 h | Potency, µM (titrated, usually from 46.1 µM), inactives show top-dose activity change, positive = activation, usual class: activators | hit rate 2.8% among 210,000 | AID 1458, 2008; further: % of control where 0% means no effect; nearly all actives have a fitted effect of over 55% in size
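qHTS luciferase splicing reporter: luminescence rises when SMN2 exon 7 is included in transfected HEK293 cells. Compound exposure lasted 30-36 h at 37C, with 4.5 mM final sodium butyrate as control, followed by a ONE-Glo read.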
p53 reactivator = qHTS assay for re-activators of p53 using a Luc reporter; Potency, µM (doses to about 92.2 µM), for inactives: at the highest dose activity change, positive = activation, most hits filed as activators; hit rate 0.063% among 320,000; H1299 p53-A138V BP100-luciferase reporter, luminescence, 24 h; further: % of control where 0% means no effect; nearly all actives have a fitted effect of over 45% in size
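p53-null H1299 cells stably carrying temperature-sensitive p53-A138V and a BP100-luciferase reporter were pinned with compounds (4-point, 1:5 series) and held 24 hrs at 37 deg C. Luminescence was read 10 min after detection reagent.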
* marks the source's active call; other numbers are inactive results; ? = inconclusive; nt = not tested or not shown; [ ] = remark or other dose. The call rests on the fitted dose curve; in most records, active means well fitted curve in the direction sought with a large enough effect; inconclusive means small, poorly fitted or top-dose-only effect, or another doubt; inactive means no such curve, though single readings can be large; an effect the other way counts as inactive or inconclusive. Potency means the concentration at half of the fitted maximal effect.

SMILES | ELG1 genotox | Rab9 promoter act | NPC1 prom act | FLuc counter | SMN2 splice enh | p53 reactivator
COc1ccc(/C=C2\SC(=S)N(CCC(=O)Nc3ccc(C(=O)O)cc3)C2=O)cc1 | ? | 0% | 12% | 3µM* | nt | 0%
O=c1c2cccc(Cl)c2nc2n1Cc1ccccc1-2 | ? | 2.8µM* | ? | 12µM* | nt | 10%
C=CCOc1ccc(C2NC(=S)NC3=C2CCc2ccccc23)cc1 (centres undefined) | 24% | -11% | 1% | 6µM* | nt | 26%
Cc1ccccc1-c1nnc(SCc2ccccc2F)o1 | ? | 3.5µM* | 3.2µM* | 1.9µM* | 13µM* | ?
CCOc1ccc(CCNC(=O)Cc2ccc(NC(=O)N3CCSc4ncccc43)cc2)cc1 | nt | nt | nt | 2% | nt | nt
O=C(COC(=O)COc1ccccc1Cc1ccccc1)Nc1cccnc1Cl | 5% | 0% | -4% | -1% | 5.6µM* | 6%
Cc1ccc(C)c(NC(=O)c2ccc3c(=O)n4c(nc3c2)CCC4)c1 | 17% | ? | ? | 15µM* | nt | ?
O=C(OCc1ccc(F)cc1)c1ccc2ccccc2n1 | 3% | 0% | 1% | 19µM* | 12% | 1%
COc1ccc(/C=N/N2CCN(c3ccccc3OC)CC2)cc1OC | ? | 1% | -5% | ? | 17% | 3%
COc1ccc(C)c2sc(N3CCN(C(=O)c4ccco4)CC3)nc12 | nt | nt | nt | -12% | nt | nt
CCOc1ccc(/C=C/C(=O)Nc2ccccc2C(F)(F)F)cc1 | 6% | 20% | 24% | ? | 14% | 14%
COc1ccc2nc(NC(=O)CCc3ccc(OC)c(OC)c3)sc2c1 | 10% | 10% | 2% | -9% | 12% | 1%
CCCCCCOC(=O)Sc1nc2ccccc2o1 | 1% | 0% | -1% | 24µM* | 4% | 21%
COc1ccccc1-c1ccc(Nc2cccc(C(F)(F)F)c2)nn1 | -1% | 20% | 2% | 4% | -9% | -11%
Cc1cc(C(=O)CSc2cccc[n+]2[O-])c(C)n1-c1ccc(OC(F)F)cc1 | 8% | ? | ? | 15µM* | nt | 12%
O=C(O)c1ccc(N2Cc3ccccc3C2)cc1O | 3% | 27% | 21% | 24µM* | -6% | 26%
N[C@@H](Cn1ccc(=O)c(O)c1)C(=O)O | nt | -6%[46.1 µM] | 0%[46.1 µM] | nt | nt | nt
CCOc1ccc(NC(=O)CSc2nccn2C)cc1 | ? | ? | 21% | ? | ? | 45µM*
Cc1ccc(S(=O)(=O)N2CCOCC2)cc1NC(=O)CSc1nnc(C2CC2)n1C1CC1 | 1% | 0% | -3% | 3% | nt | 0%
Cc1nn(Cc2ccccc2)c(C)c1/C=N/NC(=O)c1ccccc1O | 2% | -8% | -8% | 7.6µM* | nt | 6%
CCOc1ccc(-c2nc(-c3cccnc3)no2)cc1OCC | 9% | 1% | 7% | ? | -16% | 1%
CC(=O)N1CCCc2cc(S(=O)(=O)N3CCC(C(=O)Nc4cccc(Cl)c4C)CC3)ccc21 | nt | nt | nt | 3% | nt | nt
COCCn1c(SCC(=O)NC(C)c2ccccc2)nc2ccccc21 (centres undefined) | -2% | 1% | -2% | -3% | nt | -4%
O=C(Nc1cccc(C(=O)OCc2cc(=O)n3nc(C4CC4)sc3n2)c1)c1ccc(F)cc1 | nt | nt | nt | -5% | nt | nt
Nc1c(C(=O)Nc2ccccc2)sc2ncc([N+](=O)[O-])cc12 | 9% | ? | ? | 2% | nt | 10%
SMILES | ELG1 genotox | Rab9 promoter act | NPC1 prom act | FLuc counter | SMN2 splice enh | p53 reactivator
O=C(Cn1c(=O)nc(-c2ccccc2)c2ccccc21)NCc1ccc(F)cc1 | nt | nt | nt | -3% | nt | nt
COc1ccc([C@H]2[C@H](C(=O)OC(C)(C)C)N3N=Cc4ccccc4C3C23C(=O)c2ccccc2C3=O)cc1OC (some centres undefined) | -2% | -2% | 0% | 15µM* | 10% | -4%
O=C(N/N=C/c1cn(-c2ccccc2)nc1-c1cc2ccccc2o1)c1ccncc1 | ? | 2.2µM* | 2.8µM* | 1.9µM* | 7.1µM* | ?
COCCCn1c(=S)[nH]c2sc3c(c2c1=O)CCCC3 | -8% | -4% | -3% | 19µM* | nt | -1%
Cc1ccc(-n2ncc3c(N4CCCC4)ncnc32)c(C)c1 | -7% | ? | ? | ? | -17% | -35%
Cc1ccc2nc(NC(=O)c3ccc4c(c3)OCO4)sc2c1 | 14% | 1.1µM* | 1.6µM* | 0.95µM* | 11µM* | 15%
O=[N+]([O-])c1ccc2c(c1)S(=O)(=O)C=C2 | nt | -43%[46.1 µM] | -34%[46.1 µM] | nt | nt | nt
CCOc1ccc(N2C(=O)/C(=C/c3ccccc3)N=C2SC)cc1 | ? | ? | 3.5µM* | -9% | -11% | 3%
CCn1c(COc2ccc(C)cc2)nc2ccccc21 | 13% | 2.8µM* | ? | 8.5µM* | nt | 9%
O=C(Nc1nccs1)c1ccc(CSc2ccccc2)o1 | 16% | 2µM* | 3.2µM* | 5.4µM* | nt | 24%
COc1ccc(-c2cn3c(n2)sc2cc(C(=O)Nc4ccc(C)cc4C)ccc23)cc1 | nt | nt | nt | -1% | nt | nt
CC(=O)c1cc(-c2ccccc2)n(CCC(=O)NCCc2ccccc2)c1C | nt | nt | nt | 6% | nt | nt
CC(C)CC(=O)Nc1cccc(C(=O)Nc2ccccc2C(=O)O)c1 | -1% | -3% | -2% | 15µM* | 14% | 12%
Fc1ccc(N2CCN(c3cnc4ccccc4n3)CC2)cc1 | ? | 3.5µM* | 2.8µM* | 11µM* | nt | ?
CC(C)(C)c1ccc(C(=O)Nc2ccc(N3CCOCC3)cc2)cc1 | -9% | -8% | -2% | ? | -25% | -3%
CC(=O)Nc1ccc(OCc2cnc(Cl)s2)cc1 | 10% | 24% | 13% | -14% | 12% | 9%
CCc1ccc(C2NC(=O)c3[nH]nc(-c4cccc(OC)c4)c32)cc1 (centres undefined) | nt | nt | nt | -12% | 3% | nt
CC1CCCN(C(=O)CNC(=O)c2sc3ccccc3c2Cl)C1 (centres undefined) | ? | 2.5µM* | ? | 15µM* | nt | 23%
CCOc1ccc(NC(=O)Nc2cnccn2)cc1 | 7% | ? | 12% | ? | ? | -1%
Cc1cccc(CC2CC(=O)N(c3ccc(C)cc3Br)C2=O)c1 (centres undefined) | -1% | -3% | -4% | -6% | nt | nt
